LRH-1 inv ag = NR5A2 inverse agonism in reporter assay; O00482; HEK293T StAR-luciferase reporter, LRH-1 transfected, 24 h; inhibition, % at 3.6 µM; hit rate 0.13% among 360,000; AID 602396;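 active = inhibition above the mean inhibition of all tested compounds plus 3 SD, cut at about 73% in these data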
NCOA2 inhibitor = human SRC2 (NCOA2) inhibition | HEK293 GAL4-SRC2 luciferase reporter, luminescence | AID 651957 | hit rate 0.17% among 370,000 | inhibition, % at 9 µM | Q15596;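 active = inhibition above the mean inhibition of all tested compounds plus 3 SD, set per campaign, cut at about 52% in these data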
COUP-TFII inh = inhibitors of human COUP-TFII (NR2F2). HEK293T NGFI-A luciferase reporter, luminescence. inhibition, % at 8.6 µM. hit rate 0.7% among 370,000. AID 686940;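 active = inhibition above a per-plate cutoff, mean inhibition of test wells between control levels plus 3 SD, cut at about 38% in these data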;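 note: cells cotransfected with COUP-TFII expression vector driving the NGFI-A reporter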
NCOA3 inh = inhibits human SRC3 coactivator; Q9Y6Q9; HEK293 GAL4-SRC3 luciferase reporter, luminescence; inhibition, % at 3.6 µM; hit rate 0.17% among 360,000;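 active = inhibition above a per-campaign cutoff, the mean of all compounds plus 3 SD, cut at about 60% in these data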;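 note: higher means less SRC3-driven luciferase light from the GAL4 reporter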
SRC1 inh = inhibits human SRC1 coactivator; HEK293 GAL4-SRC1 luciferase reporter, luminescence; inhibition, % at 3.6 µM; hit rate 0.12% among 360,000;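 active = inhibition above the campaign mean plus 3 SD, with each screening campaign given its own cutoff, cut at about 60% in these data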
Target sequence (Q15788 whole entry, looked up, the tested form may be a part): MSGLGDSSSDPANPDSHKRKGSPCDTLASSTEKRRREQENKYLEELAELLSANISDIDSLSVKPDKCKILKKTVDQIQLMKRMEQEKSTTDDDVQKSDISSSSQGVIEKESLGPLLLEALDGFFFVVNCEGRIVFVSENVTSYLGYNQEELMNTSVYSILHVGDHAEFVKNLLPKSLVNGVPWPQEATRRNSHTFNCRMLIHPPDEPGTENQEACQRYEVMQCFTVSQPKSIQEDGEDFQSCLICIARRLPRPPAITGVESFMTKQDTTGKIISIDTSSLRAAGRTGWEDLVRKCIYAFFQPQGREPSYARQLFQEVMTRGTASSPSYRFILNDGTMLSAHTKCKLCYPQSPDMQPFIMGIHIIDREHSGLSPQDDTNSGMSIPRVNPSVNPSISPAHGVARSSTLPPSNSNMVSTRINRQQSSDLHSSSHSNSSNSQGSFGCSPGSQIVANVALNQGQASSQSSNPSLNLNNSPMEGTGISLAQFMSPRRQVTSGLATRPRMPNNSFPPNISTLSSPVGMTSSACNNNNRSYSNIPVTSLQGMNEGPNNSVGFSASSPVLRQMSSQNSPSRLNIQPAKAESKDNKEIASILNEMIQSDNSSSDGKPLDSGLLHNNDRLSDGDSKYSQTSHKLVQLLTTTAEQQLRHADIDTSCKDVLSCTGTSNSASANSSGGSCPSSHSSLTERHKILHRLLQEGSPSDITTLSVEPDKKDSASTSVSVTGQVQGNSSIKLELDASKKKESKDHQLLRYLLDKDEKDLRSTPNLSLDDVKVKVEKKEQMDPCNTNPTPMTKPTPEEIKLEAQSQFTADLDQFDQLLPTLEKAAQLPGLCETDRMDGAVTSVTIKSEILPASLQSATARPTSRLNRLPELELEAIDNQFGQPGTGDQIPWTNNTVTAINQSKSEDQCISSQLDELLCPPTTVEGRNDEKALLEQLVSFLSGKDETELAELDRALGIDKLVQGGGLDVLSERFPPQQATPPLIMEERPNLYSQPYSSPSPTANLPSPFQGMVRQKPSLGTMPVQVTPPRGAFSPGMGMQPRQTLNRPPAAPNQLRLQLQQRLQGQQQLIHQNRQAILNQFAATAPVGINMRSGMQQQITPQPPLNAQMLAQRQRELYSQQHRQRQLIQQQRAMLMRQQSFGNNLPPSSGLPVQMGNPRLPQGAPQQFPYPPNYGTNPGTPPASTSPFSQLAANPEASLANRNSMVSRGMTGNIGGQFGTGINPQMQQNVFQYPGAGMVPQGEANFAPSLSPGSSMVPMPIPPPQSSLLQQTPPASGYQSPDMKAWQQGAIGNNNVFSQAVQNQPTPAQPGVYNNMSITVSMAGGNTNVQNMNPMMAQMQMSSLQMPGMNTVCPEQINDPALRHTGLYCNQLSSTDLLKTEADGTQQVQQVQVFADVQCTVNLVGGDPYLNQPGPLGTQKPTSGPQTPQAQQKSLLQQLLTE
VP16 Luc counter = counter-screen for COUP-TFII antagonists: inhibitors of VP16 | shares compounds with COUP-TFII inh | HEK293 Gal4-VP16 luciferase reporter, luminescence | inhibition, % at 8.5 µM | hit rate 25% among 2,500 | AID 687007; in the data active = inhibition above about 13%
NR2F2 inh conf = confirmation of human COUP-TFII (NR2F2) inhibitors; HEK293 NGFI-A luciferase reporter, luminescence; shares compounds with COUP-TFII inh; inhibition, % at 8.5 µM; hit rate 45% among 2,500;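 active = mean inhibition over three repeats above a set limit taken from the earlier primary screen, cut at about 38% in these data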
Of the large screens only hits and unclear results are named; the others gave an inactive call (follow-up assays come after a bar, where shown); ! = not confirmed by another sample. Hits are enriched below; roughly 0.84% of the tested compounds scored in any of these assays.

C=CC(=O)N1C/C(=C/c2ccc(F)cc2)C(=O)/C(=C\c2ccc(F)cc2)C1	NCOA2 inhibitor 96, COUP-TFII inh 106 | VP16 Luc counter 86 | NR2F2 inh conf 104
CC(C)(C)c1ccc(CN2N=C(/C=C/c3ccccc3)CCC2=O)cc1	none
O=C(NCCN1CCC(Cc2ccccc2)CC1)C1CCCN(S(=O)(=O)c2cccs2)C1 (centres undefined)	COUP-TFII inh 47 (no result: LRH-1 inv ag, NCOA3 inh, SRC1 inh) | VP16 Luc counter inactive | NR2F2 inh conf inactive
CCN(CC)S(=O)(=O)c1cccc(NC(=O)CNc2cccc(S(=O)(=O)N3CCCC3)c2)c1	COUP-TFII inh 64.3 | VP16 Luc counter inactive | NR2F2 inh conf 64.9
CC1(C)CC(=O)C=C(c2ccc(-c3cnc4ccccc4c3)cc2)C1=O	COUP-TFII inh 41.9 | VP16 Luc counter inactive | NR2F2 inh conf 77.9
COc1ccc(NC(=O)C2Cc3c(-c4cccc(C(N)=O)c4)ccnc3O2)cc1OC (centres undefined)	none
Cc1cc(OCC(=O)OCC(=O)NC2CCCCC2C)ccc1Cl (centres undefined)	none
CCNC(=O)O[C@@H]1C=C[C@@H](C#Cc2ccc(C(C)(C)C)cc2)O[C@@H]1COC(C)=O	none (no result: LRH-1 inv ag, NCOA3 inh, SRC1 inh)
O=[N+]([O-])c1ccc(N2CCN(c3ccc([N+](=O)[O-])cc3CO)CC2)c(CO)c1	COUP-TFII inh 60 | VP16 Luc counter inactive | NR2F2 inh conf inactive
CCc1c(-c2ccccc2OC)ncn1Cc1cccc(-c2ccccc2)c1	COUP-TFII inh 51 (no result: NCOA3 inh, SRC1 inh) | VP16 Luc counter inactive | NR2F2 inh conf inactive
C#Cc1ccc(CN2CCC(C(=O)Nc3ccc(Oc4ccccc4)nc3)CC2)cc1	COUP-TFII inh 49 | VP16 Luc counter inactive | NR2F2 inh conf inactive
Cc1nc(SCC(=O)N2CCCCCC2)c2c(=O)n(C)c(=O)n(CC(C)C)c2n1	COUP-TFII inh 42 | VP16 Luc counter inactive | NR2F2 inh conf inactive
CC(=O)c1cccc(NC(=O)CSc2ccc(-c3sc(C)nc3C)nn2)c1	none
COc1ccc(-c2noc(CCCC(=O)NC3CCCC3)n2)cc1	NCOA2 inhibitor 53, COUP-TFII inh 54 | VP16 Luc counter inactive | NR2F2 inh conf inactive
CCCCn1c(N)c(N(CCOC)C(=O)COC(=O)COc2ccc(CC)cc2)c(=O)[nH]c1=O	none
Cc1cc(NC(=O)CCc2c[nH]c3ccccc23)ccc1Nc1cccnc1	none (no result: LRH-1 inv ag, NCOA3 inh, SRC1 inh)
Nn1c(SCC(=O)Nc2nccs2)nnc1-c1cc(-c2ccccc2)n[nH]1	none (no result: LRH-1 inv ag, NCOA3 inh, SRC1 inh)
O=C(COc1ccccc1[N+](=O)[O-])N1CCC(Cc2ccccc2)CC1	none
CCn1cc(CN(C)S(=O)(=O)c2cccc([N+](=O)[O-])c2)cn1	none
Cc1cc(CN2CCN(c3ncc(Cc4ccccc4)cn3)CC2)cc(C)c1O	none (no result: LRH-1 inv ag, NCOA3 inh, SRC1 inh)
COc1ccc2ccccc2c1/C=N\NC(=O)c1cccnc1	none
O=S(=O)(NC1CCCC1)c1ccc(S(=O)(=O)N2CCc3ccccc32)cc1	COUP-TFII inh 40 | VP16 Luc counter inactive | NR2F2 inh conf inactive
COC(=O)c1cc(-c2cc(Cl)ccc2OC)c(=O)n2c1CCC2	none (no result: LRH-1 inv ag, NCOA3 inh, SRC1 inh)
CCCn1nc(C(=O)NCC2COc3ccccc3O2)c2ccccc2c1=O (centres undefined)	none
COC(=O)c1cc2c(c3c4cc(C)ccc4n(S(=O)(=O)c4cccc(C)c4)c13)C(=O)N(Cc1ccccc1OC)C2	none (no result: LRH-1 inv ag, NCOA3 inh, SRC1 inh)
COc1ccc(-c2noc(CCCC(=O)Nc3ccc(C(N)=O)cc3)n2)cc1	NCOA2 inhibitor 65, COUP-TFII inh 55 | VP16 Luc counter 39 | NR2F2 inh conf inactive
CC1(C)CC2CC(C)(CN2C(=O)COC(=O)c2ccc(NC(=O)CC#N)cc2)C1 (centres undefined)	none
Cc1scc(C(=O)N/N=C/c2ccc([N+](=O)[O-])o2)c1C	NCOA2 inhibitor 71, COUP-TFII inh 50 | VP16 Luc counter 57 | NR2F2 inh conf 59
Cc1occc1C(=O)N/N=C/c1c(O)ccc2ccccc12	none
Cn1c(SCC(=O)NCCc2ccccc2)ncc(C(=O)Nc2ccccc2)c1=O	COUP-TFII inh 54 | VP16 Luc counter inactive | NR2F2 inh conf inactive
c1ccn(-c2ccc(-c3noc(CCc4ccncc4)n3)cc2)c1	COUP-TFII inh 51 (no result: LRH-1 inv ag, NCOA3 inh, SRC1 inh) | VP16 Luc counter inactive | NR2F2 inh conf inactive
COc1cc(-c2noc(CCCC(=O)Nc3ccc(C(N)=O)cc3)n2)cc(OC)c1OC	none
COc1ccc(-c2ccc(C(=O)NCc3ccncc3)c3occc23)c(C)c1	COUP-TFII inh 68.5 | VP16 Luc counter inactive | NR2F2 inh conf 55.9
NC(=O)c1ccccc1OCC(=O)N1CCC(Cc2ccccc2)CC1	COUP-TFII inh 64.2 | VP16 Luc counter inactive | NR2F2 inh conf 39.3
CN=c1scc(-c2cccs2)n1/N=C/c1ccc(O)c(O)c1O	none
O=C(NNC(=O)c1cccc(S(=O)(=O)N2CCc3ccccc32)c1)c1ccccc1	COUP-TFII inh 41 | VP16 Luc counter inactive | NR2F2 inh conf inactive
COc1ccccc1/C=N/NC(=O)c1ccc(C)nc1	none
CCCCN(CC)CCNC(=O)c1cc2c(C)nc3ccccc3c2o1	none
CCn1cc(CN(C)S(=O)(=O)c2ccc3ccccc3c2)c(C)n1	COUP-TFII inh 51.4 | VP16 Luc counter inactive | NR2F2 inh conf 51.2
CC1Sc2n(c3ccccc3[n+]2C)N=C1c1ccccc1 (centres undefined)	none
O=C(N1CCC(C(O)(c2ccccc2)c2ccccc2)CC1)n1ncc(C(O)(c2ccccc2)c2ccccc2)n1	COUP-TFII inh 44 (no result: LRH-1 inv ag, NCOA2 inhibitor, NCOA3 inh, SRC1 inh) | VP16 Luc counter inactive | NR2F2 inh conf inactive
CCN(CC)S(=O)(=O)c1cc(NC(=O)CNc2cccc(S(=O)(=O)N3CCOCC3)c2)ccc1C	COUP-TFII inh 56.5 | VP16 Luc counter inactive | NR2F2 inh conf 53.6
COc1ccccc1-n1c(-c2ccccc2)c[n+]2c1CCc1ccccc1-2	COUP-TFII inh 71, NCOA3 inh 74! | VP16 Luc counter 18! | NR2F2 inh conf 63
NCCCCCc1nnc(SCc2ccccc2Cl)o1	NCOA2 inhibitor 58.7, COUP-TFII inh 55.5 | VP16 Luc counter 41.8 | NR2F2 inh conf inactive
O=C(N[C@@H](Cc1cccnc1)C(=O)N1CCC[C@H]1C(=O)NCc1ccccc1)c1ccccc1	none (no result: LRH-1 inv ag, NCOA3 inh, SRC1 inh)
Cc1ccc(CNC(=O)C(=O)NCC2OCCN2S(=O)(=O)c2ccc(C)cc2)cc1 (centres undefined)	none
O=C(Nc1ccc(Oc2ncnc3cc(Cl)ccc23)nc1)c1cccs1	none
O=C(N/N=C\c1ccc([N+](=O)[O-])o1)C1COc2ccccc2O1 (centres undefined)	NCOA2 inhibitor 62, COUP-TFII inh 44 | VP16 Luc counter inactive | NR2F2 inh conf inactive
COc1ccc(C2=Nn3c(nnc3-c3ccccn3)SC2)cc1	none
